# From the supplement of paper PMC10849652
# Of roughly 7,900 targets only a part is listed; those with a hit were picked by preference. About 0.6% of all pairs of compound and target were hits. Unmarked numbers belong to inactive results.
# Legend:
# Experiment in all cases: log2 fold change, soluble protein after heating vs DMSO (PISA); higher = thermal stabilisation; K562 cells, 10 uM, 30 min; active = over 0.2 and 3.5 SD of the protein, either way, in both replicates (recomputed)
# saracatinib = compound: CN1CCN(CCOc2cc(OC3CCOCC3)c3c(Nc4c(Cl)ccc5c4OCO5)ncnc3c2)CC1 [saracatinib]
# Outline: (§1)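 Thermal stability values are relative to control samples and come from duplicates. They are expressed as log2 fold changes. For measurement, K562 cells (2×10^6 cells/mL) received 10 μM compound for 30 min, and aliquots were heated for 3 min over 48°C-58°C, pooled, and extracted at 4°C in PBS with 0.5% NP-40. Soluble protein, the supernatant after 21,000xg for 90 min, was quantified by TMTpro 16plex LC-MS/MS with equalised channel sums.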
# sotrastaurin = compound: CN1CCN(c2nc(C3=C(c4c[nH]c5ccccc45)C(=O)NC3=O)c3ccccc3n2)CC1 [sotrastaurin]
# Outline: as §1
# alvocidib = compound: CN1CC[C@H](c2c(O)cc(O)c3c(=O)cc(-c4ccccc4Cl)oc23)[C@H](O)C1 [alvocidib]
# Outline: as §1
# Tubastatin A = compound: CN1CCc2c(c3ccccc3n2Cc2ccc(C(=O)NO)cc2)C1 [Tubastatin A]
# Outline: as §1
# [1] = compound: CNC(=O)C1=CC=CC=C1NC2=NC(=NC=C2Cl)NC3=C(C=C(C=C3)N4CCOCC4)OC
# Outline: as §1
# defactinib = compound: CNC(=O)c1ccc(Nc2ncc(C(F)(F)F)c(NCc3nccnc3N(C)S(C)(=O)=O)n2)cc1 [defactinib]
# Outline: as §1
# rucaparib = compound: CNCc1ccc(-c2[nH]c3cc(F)cc4c3c2CCNC4=O)cc1 [rucaparib]
# Outline: as §1
# [2] = compound: CNc1nc(-c2ccc3c(N)n[nH]c3c2)cc(N2C[C@@H](C(=O)NC3CCCCC3)CC[C@H]2C)n1
# Outline: as §1
# encorafenib = compound: COC(=O)N[C@@H](C)CNc1nccc(-c2cn(C(C)C)nc2-c2cc(Cl)cc(NS(C)(=O)=O)c2F)n1 [encorafenib]
# Outline: as §1
# [3] = compound: COC(=O)[C@H](CCSC)NC(=O)C1=C(C=C(C=C1)NC[C@H](CS)N)C2=CC=CC=C2
# Outline: as §1
# [4] = compound: COC1=CC=C(C=C1)CN2C=CC3=C2C=C(C=C3)C(=O)NO
# Outline: as §1
# filanesib = compound: CON(C)C(=O)N1N=C(c2cc(F)ccc2F)S[C@@]1(CCCN)c1ccccc1 [filanesib]
# Outline: as §1
# zotarolimus = compound: CO[C@H]1C[C@@H]2CC[C@@H](C)[C@@](O)(O2)C(=O)C(=O)N2CCCC[C@H]2C(=O)O[C@H]([C@H](C)C[C@@H]2CC[C@H](n3cnnn3)[C@H](OC)C2)CC(=O)[C@H](C)/C=C(\C)[C@@H](O)[C@@H](OC)C(=O)[C@H](C)C[C@H](C)/C=C/C=C/C=C/1C [zotarolimus]
# Outline: as §1
# idasanutlin = compound: COc1cc(C(=O)O)ccc1NC(=O)[C@@H]1N[C@@H](CC(C)(C)C)[C@](C#N)(c2ccc(Cl)cc2F)[C@H]1c1cccc(Cl)c1F [idasanutlin]
# Outline: as §1
# alisertib = compound: COc1cc(Nc2ncc3c(n2)-c2ccc(Cl)cc2C(c2c(F)cccc2OC)=NC3)ccc1C(=O)O [alisertib]
# Outline: as §1
# [5] = compound: COc1cc2nc(-c3cc(F)ccc3O)nc(N[C@@H]3CNC[C@H]3C(C)(C)O)c2cc1OC
# Outline: as §1
# gefitinib = compound: COc1cc2ncnc(Nc3ccc(F)c(Cl)c3)c2cc1OCCCN1CCOCC1 [gefitinib]
# Outline: as §1
# [6] = compound: COc1cccc2cc(-c3nc([C@H]4CC[C@H](C(=O)O)CC4)n4ncnc(N)c34)[nH]c12
# Outline: as §1
# lapatinib = compound: CS(=O)(=O)CCNCc1ccc(-c2ccc3ncnc(Nc4ccc(OCc5cccc(F)c5)c(Cl)c4)c3c2)o1 [lapatinib]
# Outline: as §1
# pictilisib = compound: CS(=O)(=O)N1CCN(Cc2cc3nc(-c4cccc5[nH]ncc45)nc(N4CCOCC4)c3s2)CC1 [pictilisib]
# Outline: as §1
# Sequence of UniProt Q9ULX6 (Q9ULX6 whole entry, looked up): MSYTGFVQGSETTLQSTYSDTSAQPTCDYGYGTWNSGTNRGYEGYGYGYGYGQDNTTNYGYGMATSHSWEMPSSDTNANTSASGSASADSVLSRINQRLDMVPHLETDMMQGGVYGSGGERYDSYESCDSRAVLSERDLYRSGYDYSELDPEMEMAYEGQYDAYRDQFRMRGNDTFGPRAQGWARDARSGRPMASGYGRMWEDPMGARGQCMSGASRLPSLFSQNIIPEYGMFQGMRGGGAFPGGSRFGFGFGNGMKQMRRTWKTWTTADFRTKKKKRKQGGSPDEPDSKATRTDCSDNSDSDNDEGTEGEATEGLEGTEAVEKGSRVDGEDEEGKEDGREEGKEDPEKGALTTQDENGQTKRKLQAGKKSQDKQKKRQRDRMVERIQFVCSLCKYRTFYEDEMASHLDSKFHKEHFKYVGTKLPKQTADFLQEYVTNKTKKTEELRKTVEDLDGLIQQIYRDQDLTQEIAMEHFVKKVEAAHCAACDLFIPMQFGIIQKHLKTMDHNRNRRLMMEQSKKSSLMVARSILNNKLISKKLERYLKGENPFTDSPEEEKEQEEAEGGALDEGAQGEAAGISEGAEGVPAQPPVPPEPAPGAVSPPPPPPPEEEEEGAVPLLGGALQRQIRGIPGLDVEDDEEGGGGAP
# Sequence of UniProt Q8TDN6 (Q8TDN6 whole entry, looked up): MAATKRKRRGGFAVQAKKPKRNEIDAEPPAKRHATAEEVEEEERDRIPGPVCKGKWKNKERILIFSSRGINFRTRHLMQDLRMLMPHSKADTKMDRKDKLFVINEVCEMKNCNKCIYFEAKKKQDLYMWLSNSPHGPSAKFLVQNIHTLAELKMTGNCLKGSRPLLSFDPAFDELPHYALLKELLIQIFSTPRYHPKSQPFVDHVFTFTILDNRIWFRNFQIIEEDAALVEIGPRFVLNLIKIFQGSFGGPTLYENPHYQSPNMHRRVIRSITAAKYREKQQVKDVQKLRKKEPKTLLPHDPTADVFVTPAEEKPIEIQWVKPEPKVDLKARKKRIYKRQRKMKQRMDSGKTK
# Sequence of UniProt Q9H8Y5 (Q9H8Y5 whole entry, looked up): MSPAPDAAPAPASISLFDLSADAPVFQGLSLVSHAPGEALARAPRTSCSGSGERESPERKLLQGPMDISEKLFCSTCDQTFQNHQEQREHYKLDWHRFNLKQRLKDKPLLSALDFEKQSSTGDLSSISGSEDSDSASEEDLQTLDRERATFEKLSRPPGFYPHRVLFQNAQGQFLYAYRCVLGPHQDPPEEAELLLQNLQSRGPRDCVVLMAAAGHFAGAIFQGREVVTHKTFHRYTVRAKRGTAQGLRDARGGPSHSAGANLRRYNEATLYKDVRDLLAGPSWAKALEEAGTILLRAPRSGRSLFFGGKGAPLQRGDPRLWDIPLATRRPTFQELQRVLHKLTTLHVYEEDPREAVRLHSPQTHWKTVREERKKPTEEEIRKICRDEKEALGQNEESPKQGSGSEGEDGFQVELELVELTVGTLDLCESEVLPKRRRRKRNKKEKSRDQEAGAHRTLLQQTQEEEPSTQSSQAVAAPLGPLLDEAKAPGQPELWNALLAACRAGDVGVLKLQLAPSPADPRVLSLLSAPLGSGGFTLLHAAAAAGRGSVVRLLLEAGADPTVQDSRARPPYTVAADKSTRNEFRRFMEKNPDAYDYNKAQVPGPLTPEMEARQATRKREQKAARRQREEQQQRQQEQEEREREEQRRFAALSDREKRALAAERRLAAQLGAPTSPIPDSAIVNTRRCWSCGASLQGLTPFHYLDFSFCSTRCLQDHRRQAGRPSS
# Sequence of UniProt Q8WV93 (Q8WV93 whole entry, looked up): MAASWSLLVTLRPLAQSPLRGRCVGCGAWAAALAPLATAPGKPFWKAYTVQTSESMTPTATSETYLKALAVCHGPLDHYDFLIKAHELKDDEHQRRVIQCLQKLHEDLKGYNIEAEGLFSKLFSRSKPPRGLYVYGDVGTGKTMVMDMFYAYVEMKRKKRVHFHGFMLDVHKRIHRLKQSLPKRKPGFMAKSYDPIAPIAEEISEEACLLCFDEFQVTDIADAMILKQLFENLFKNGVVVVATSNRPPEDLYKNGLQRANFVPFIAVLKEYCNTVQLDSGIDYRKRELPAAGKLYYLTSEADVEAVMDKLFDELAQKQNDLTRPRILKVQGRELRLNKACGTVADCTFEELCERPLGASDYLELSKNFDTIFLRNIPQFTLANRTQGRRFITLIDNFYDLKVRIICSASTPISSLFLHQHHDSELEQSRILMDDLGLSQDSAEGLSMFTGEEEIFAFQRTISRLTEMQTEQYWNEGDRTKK
# Sequence of UniProt Q9Y6E2 (Q9Y6E2 whole entry, looked up): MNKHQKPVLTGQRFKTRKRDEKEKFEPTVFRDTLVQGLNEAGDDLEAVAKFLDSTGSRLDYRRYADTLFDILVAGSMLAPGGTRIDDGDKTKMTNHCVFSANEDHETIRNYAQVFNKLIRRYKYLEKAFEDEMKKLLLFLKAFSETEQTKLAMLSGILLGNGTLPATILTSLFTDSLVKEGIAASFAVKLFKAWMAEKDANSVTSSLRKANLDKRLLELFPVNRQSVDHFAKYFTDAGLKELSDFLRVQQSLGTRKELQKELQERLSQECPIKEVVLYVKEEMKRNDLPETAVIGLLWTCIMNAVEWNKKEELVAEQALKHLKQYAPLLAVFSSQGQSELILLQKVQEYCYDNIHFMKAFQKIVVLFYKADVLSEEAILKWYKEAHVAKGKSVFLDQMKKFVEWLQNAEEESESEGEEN
# Sequence of UniProt Q9UKV3 (Q9UKV3 whole entry, looked up): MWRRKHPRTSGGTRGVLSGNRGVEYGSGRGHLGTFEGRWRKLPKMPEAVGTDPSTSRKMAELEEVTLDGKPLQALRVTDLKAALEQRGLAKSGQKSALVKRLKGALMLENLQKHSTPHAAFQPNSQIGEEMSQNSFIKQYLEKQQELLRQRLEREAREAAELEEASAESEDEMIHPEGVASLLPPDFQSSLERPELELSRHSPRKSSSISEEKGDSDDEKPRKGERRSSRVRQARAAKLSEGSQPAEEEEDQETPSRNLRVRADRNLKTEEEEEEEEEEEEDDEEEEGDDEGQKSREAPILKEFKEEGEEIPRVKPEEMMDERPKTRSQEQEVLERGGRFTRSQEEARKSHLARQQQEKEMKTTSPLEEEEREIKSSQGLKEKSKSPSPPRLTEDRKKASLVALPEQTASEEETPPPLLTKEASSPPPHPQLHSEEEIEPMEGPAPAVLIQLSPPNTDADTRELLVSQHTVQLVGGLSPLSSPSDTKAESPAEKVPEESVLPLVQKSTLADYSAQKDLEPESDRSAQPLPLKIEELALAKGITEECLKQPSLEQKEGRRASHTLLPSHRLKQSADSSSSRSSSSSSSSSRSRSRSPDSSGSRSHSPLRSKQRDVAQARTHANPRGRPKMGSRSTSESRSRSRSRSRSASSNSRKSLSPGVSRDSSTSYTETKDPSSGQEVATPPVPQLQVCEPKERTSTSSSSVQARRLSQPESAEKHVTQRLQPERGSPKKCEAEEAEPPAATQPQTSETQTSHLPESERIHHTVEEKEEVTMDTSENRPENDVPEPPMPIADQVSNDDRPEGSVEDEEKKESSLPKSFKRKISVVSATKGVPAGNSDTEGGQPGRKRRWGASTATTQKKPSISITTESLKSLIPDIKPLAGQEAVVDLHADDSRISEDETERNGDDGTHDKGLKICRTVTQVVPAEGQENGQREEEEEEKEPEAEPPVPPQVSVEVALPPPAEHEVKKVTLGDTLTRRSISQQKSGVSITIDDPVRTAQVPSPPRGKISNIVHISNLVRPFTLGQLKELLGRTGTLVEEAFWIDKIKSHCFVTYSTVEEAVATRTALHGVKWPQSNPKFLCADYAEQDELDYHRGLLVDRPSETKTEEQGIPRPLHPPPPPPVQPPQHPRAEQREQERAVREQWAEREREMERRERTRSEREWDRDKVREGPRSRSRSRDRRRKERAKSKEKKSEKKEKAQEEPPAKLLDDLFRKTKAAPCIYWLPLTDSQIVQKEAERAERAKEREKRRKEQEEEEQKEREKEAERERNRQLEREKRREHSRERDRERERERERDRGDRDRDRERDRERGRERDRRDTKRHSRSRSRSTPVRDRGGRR
# Sequence of UniProt O00116 (O00116 whole entry, looked up): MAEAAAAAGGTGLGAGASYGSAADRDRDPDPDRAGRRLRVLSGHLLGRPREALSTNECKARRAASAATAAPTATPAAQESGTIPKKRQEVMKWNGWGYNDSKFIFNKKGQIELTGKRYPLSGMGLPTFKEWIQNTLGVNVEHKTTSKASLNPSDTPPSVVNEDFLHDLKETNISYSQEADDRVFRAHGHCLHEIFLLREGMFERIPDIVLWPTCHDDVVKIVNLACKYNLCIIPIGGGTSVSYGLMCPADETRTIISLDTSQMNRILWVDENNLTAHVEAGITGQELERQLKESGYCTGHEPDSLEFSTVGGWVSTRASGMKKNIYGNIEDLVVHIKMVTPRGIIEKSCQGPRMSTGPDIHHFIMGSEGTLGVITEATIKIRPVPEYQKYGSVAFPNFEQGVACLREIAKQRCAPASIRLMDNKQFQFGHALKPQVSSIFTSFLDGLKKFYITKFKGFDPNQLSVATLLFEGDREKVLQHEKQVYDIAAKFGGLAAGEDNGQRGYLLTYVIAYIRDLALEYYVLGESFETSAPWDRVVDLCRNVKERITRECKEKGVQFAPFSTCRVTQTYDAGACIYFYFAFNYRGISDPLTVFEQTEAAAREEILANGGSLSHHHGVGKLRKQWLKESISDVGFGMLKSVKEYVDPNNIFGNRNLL
# Sequence of UniProt Q13795 (Q13795 whole entry, looked up): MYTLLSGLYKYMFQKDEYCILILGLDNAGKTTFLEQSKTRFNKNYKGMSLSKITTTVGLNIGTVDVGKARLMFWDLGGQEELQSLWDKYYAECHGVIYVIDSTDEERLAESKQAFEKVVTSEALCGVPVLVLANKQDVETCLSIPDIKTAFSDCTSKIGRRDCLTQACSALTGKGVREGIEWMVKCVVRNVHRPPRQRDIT
# Sequence of UniProt P40616 (P40616 whole entry, looked up): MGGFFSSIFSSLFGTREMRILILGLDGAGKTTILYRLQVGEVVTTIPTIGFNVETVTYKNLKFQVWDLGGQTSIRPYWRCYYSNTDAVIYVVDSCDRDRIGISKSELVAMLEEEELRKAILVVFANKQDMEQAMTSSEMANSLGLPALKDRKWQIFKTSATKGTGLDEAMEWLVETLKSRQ
Target,log2 fold change (saracatinib),log2 fold change (sotrastaurin),log2 fold change (alvocidib),log2 fold change (Tubastatin A),log2 fold change [1],log2 fold change (defactinib),log2 fold change (rucaparib),log2 fold change [2],log2 fold change (encorafenib),log2 fold change [3],log2 fold change [4],log2 fold change (filanesib),log2 fold change (zotarolimus),log2 fold change (idasanutlin),log2 fold change (alisertib),log2 fold change [5],log2 fold change (gefitinib),log2 fold change [6],log2 fold change (lapatinib),log2 fold change (pictilisib)
ATP5IF1 (UniProt Q9UII2),-0.111,0.111,0.013,-0.039,-0.014,0.046,-0.011,0.011,-0.063,-0.244 (active),-0.02,-0.067,0.004,0.093,-0.062,0.024,0.013,0.03,-0.043,-0.016
ARL1 (UniProt P40616),0.117,-0.049,-0.068,0.031,-0.017,0.03,-0.012,0.058,0.117,-0.178,-0.007,-0.155,0.03,-0.254 (active),-0.124,-0.042,0.047,0.042,0.117,-0.135
ANKZF1 (UniProt Q9H8Y5),-0.146,-0.093,0.034,0.088,0.04,0.123,0.167,0.156,0.119,-0.274,-0.005,0.249,0.048,0.235,-0.034,0.042,-0.001,-0.022,-0.046,-0.002
AFG1L (UniProt Q8WV93),-0.038,-0.075,-0.195,-0.204,-0.011,-0.131,-0.057,0.002,0.025,0.088,-0.17,-0.239,0.018,0.016,-0.065,-0.18,-0.012,0.107,0.041,–
ARL2BP (UniProt Q9Y2Y0),0.093,-0.047,-0.021,0.082,0.002,-0.153,0.055,0.147,-0.12,-0.055,0.287,-0.061,0.062,-0.012,-0.074,-0.049,0.028,0.02,-0.025,0.098
BRIX1 (UniProt Q8TDN6),-0.106,-0.051,0.174,0.2,-0.154,0.394,0.253,0.129,0.123,0.017,-0.006,0.574,0.132,0.397,-0.23,-0.224,-0.039,-0.193,0.218,-0.004
AP2A2 isoform 2 (UniProt O94973),0.006,-0.028,0.052,0.022,0.022,-0.006,0.077,-0.053,-0.002,-0.008,0.009,0.064,0.003,0.022,-0.095,0.083,0.027,0,0.01,-0.002
ATP6AP1 (UniProt Q15904),-0.021,-0.097,0.055,0.043,-0.011,0.066,-0.057,-0.006,0.053,-0.031,-0.099,-0.064,0.025,0.009,0.166,-0.068,-0.009,-0.057,0.019,-0.017
ACSL1 (UniProt P33121),0,0.029,-0.083,-0.075,-0.003,-0.025,-0.021,-0.025,0.031,0.042,-0.014,-0.08,0.038,-0.017,0.015,-0.261,0.024,0.024,0.017,0.041
AKAP8L (UniProt Q9ULX6),-0.127,-0.203,-0.21,0.055,-0.097,-0.477 (active),-0.008,0.027,0.025,0.049,0.032,0.064,0.097,0.205,0.041,-0.212,0.008,0.001,0.034,0.019
AGPS (UniProt O00116),-0.01,0.018,-0.058,-0.011,0.032,-0.039,-0.017,0.047,0.009,-0.042,0.074,-0.145,0.05,-0.037,-0.03,-0.044,0.069,0.048,0.018,-0.003
BZW2 (UniProt Q9Y6E2),-0.007,-0.032,-0.086,-0.004,-0.006,-0.057,-0.022,0.001,0.058,-0.026,-0.029,-0.05,0.02,-0.126,-0.056,0.011,-0.009,0.023,-0.055,-0.034
ACIN1 (UniProt Q9UKV3),-0.027,-0.01,-0.057,0.032,-0.165,-0.253 (active),-0.017,-0.054,-0.038,0.003,0.019,0.073,0.028,0.099,-0.082,-0.062,0.041,0.006,0.034,0.03
AP2S1 (UniProt P53680),0.012,0.009,-0.009,0.009,0.077,0.038,0.019,-0.012,0.077,0.025,-0.031,0.037,0.013,-0.033,-0.159,0.023,0.017,-0.061,-0.022,-0.023
ATR (UniProt Q13535),-0.044,-0.013,-0.107,0.02,0.014,-0.035,0.008,0.039,0.008,-0.024,-0.267 (active),0.019,0.057,-0.067,-0.05,0.031,0.019,0,0.039,0.112
ARFRP1 (UniProt Q13795),0.108,-0.035,-0.008,-0.059,0.037,0.01,0.033,0.031,-0.027,-0.137,0.127,-0.261 (active),0.02,-0.168,0.111,0.039,-0.016,-0.024,0.071,0.168
